In the supplement of paper PMC10849652:
The full data set covers some 7,900 targets. This sample favours those with a hit. About 0.6% of all pairs of compound and target were hits.

What was measured:
Assay in all cases: log2 fold change, soluble protein after heating vs DMSO (PISA); higher = thermal stabilisation; K562 cells, 10 uM, 30 min; active = over 0.2 and 3.5 SD of the protein, either way, in both replicates (recomputed)
[1] = compound: C1COCCN1CCN2C3=CC=CC=C3N=C2NC(=O)C4=CC(=CC=C4)[N+](=O)[O-] [IRAK-1-4 Inhibitor I]
Outline: (§1)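 For each measurement, 10 μM compound was applied for 30 min to K562 cells at 2×10^6 cells/mL. Aliquots were heated for 3 min across 48°C-58°C, pooled, and extracted in PBS with 0.5% NP-40 at 4°C; the supernatant after 21,000xg for 90 min was soluble protein. This was quantified by TMTpro 16plex LC-MS/MS with channel sums equalised, and thermal stability was reported relative to control samples from duplicates, on a log2 fold-change scale.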

[2] = compound: C=CC(=O)N1CCC[C@@H](n2nc(-c3ccc(Oc4ccccc4)cc3)c3c(N)ncnc32)C1 [ibrutinib]
Outline: as §1

[3] = compound: CC(C)(C)Cn1c(N)nc2ccc(-c3[nH]c(C(C)(C)C)nc3-c3ccc(F)cc3)nc21 [ralimetinib]
Outline: as §1

[4] = compound: CC(C)(O)CC(=O)NCCn1ccc2ncnc(Nc3ccc(Oc4cccc(C(F)(F)F)c4)c(Cl)c3)c21
Outline: as §1

[5] = compound: CC(C)C1=C2N=C(C=C(N2N=C1)NCC3=CC=CC=C3)NCCCCCCN
Outline: as §1

[6] = compound: CC(C)C[C@@H](C=O)NC(=O)[C@H](CC(C)C)NC(=O)[C@H](CC(C)C)NC(=O)OCc1ccccc1
Outline: as §1

[7] = compound: CC(C)N(C[C@H]1O[C@@H](n2cnc3c(N)ncnc32)[C@H](O)[C@@H]1O)[C@H]1C[C@@H](CCc2nc3cc(C(C)(C)C)ccc3[nH]2)C1 [pinometostat]
Outline: as §1

[8] = compound: CC1=C(C(CC(=O)N1)C2=CC=C(C=C2)C(F)(F)F)C(=O)NC3=C(C=C4C(=C3)C=NN4)F
Outline: as §1

[9] = compound: CC1=C(C2=C(C=C1)C(=O)C3=CC=CC=C3N2CCCN)C
Outline: as §1

[10] = compound: CC(=O)c1cnc2ccc(-c3cc(Cl)c(O)c(Cl)c3)nc2c1N[C@H]1CC[C@H](CN(C)C)CC1
Outline: as §1

Measured: log2 fold change

GPS2 (UniProt Q13227)
Chain of UniProt Q13227 (Q13227 whole entry, looked up): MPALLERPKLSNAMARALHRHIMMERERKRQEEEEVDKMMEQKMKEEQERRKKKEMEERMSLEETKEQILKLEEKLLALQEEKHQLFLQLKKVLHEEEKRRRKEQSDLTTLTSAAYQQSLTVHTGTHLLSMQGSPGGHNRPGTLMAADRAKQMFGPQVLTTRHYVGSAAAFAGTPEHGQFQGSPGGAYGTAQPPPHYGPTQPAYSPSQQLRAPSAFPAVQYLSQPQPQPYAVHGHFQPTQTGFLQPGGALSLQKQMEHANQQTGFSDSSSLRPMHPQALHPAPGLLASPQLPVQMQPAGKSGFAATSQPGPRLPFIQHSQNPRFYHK
inactive: [1] -0.013 | [2] -0.006 | [3] -0.19 | [4] -0.052 | [5] 0.027 | [6] -0.069 | [7] 0.019 | [8] 0.006 | [9] -0.135

FCHO1 (UniProt O14526)
active: [10] -0.593
inactive: [1] -0.114 | [3] -0.081 | [4] -0.073 | [5] 0.045 | [6] 0.191 | [7] 0.05 | [8] 0.094 | [9] -0.011

FOXO3 (UniProt O43524)
inactive: [1] -0.046 | [10] -0.427 | [3] -0.083 | [4] 0.086 | [5] -0.091 | [6] 0.234 | [7] 0 | [9] 0.081

HEATR3 (UniProt Q7Z4Q2)
Chain of UniProt Q7Z4Q2 (Q7Z4Q2 whole entry, looked up): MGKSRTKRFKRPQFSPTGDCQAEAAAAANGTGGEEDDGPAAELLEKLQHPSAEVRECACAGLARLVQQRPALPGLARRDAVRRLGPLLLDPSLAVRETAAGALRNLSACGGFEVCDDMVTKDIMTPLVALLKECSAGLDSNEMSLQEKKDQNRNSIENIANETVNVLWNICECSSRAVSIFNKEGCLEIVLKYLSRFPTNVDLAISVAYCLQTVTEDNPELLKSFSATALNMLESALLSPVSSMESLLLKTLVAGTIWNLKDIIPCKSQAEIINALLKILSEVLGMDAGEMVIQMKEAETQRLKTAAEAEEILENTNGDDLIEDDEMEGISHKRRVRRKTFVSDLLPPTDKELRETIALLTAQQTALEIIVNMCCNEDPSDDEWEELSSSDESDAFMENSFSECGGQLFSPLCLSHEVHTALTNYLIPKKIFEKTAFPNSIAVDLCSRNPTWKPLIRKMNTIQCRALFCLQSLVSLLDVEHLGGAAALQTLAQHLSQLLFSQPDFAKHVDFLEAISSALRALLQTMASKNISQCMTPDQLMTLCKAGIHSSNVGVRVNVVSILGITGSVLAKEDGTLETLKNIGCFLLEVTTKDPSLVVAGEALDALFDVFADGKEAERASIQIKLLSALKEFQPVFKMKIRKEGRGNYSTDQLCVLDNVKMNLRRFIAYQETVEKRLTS
inactive: [1] -0.08 | [2] 0.006 | [3] 0.07 | [4] -0.125 | [6] -0.137 | [7] -0.032 | [8] 0.216 | [9] -0.196
active: [5] -0.319

FIZ1 (UniProt Q96SL8)
Chain of UniProt Q96SL8 (Q96SL8 whole entry, looked up): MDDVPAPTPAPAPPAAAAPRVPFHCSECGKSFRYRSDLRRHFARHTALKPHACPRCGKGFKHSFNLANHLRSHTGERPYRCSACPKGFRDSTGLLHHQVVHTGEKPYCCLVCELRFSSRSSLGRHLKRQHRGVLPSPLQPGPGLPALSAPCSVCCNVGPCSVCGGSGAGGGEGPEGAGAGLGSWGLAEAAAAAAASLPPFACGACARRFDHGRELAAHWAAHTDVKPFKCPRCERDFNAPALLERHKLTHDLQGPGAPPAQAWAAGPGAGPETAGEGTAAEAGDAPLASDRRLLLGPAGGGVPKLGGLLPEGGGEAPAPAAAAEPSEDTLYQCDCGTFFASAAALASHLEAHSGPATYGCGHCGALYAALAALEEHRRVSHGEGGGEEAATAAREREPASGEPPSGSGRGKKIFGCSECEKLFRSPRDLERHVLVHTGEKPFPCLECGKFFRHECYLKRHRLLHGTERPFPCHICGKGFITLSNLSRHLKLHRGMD
inactive: [1] -0.14 | [4] 0.017 | [7] 0.123 | [8] 0.121

GAK (UniProt O14976)
inactive: [1] -0.222 | [10] 1.15 | [3] 1.13 | [4] -0.015 | [5] -0.81 | [6] 0.084 | [7] 0.344 | [8] -0.213 | [9] -0.187

HNRNPUL1 (UniProt M0R247)
inactive: [1] 0.041 | [10] -0.259 | [5] 0.121 | [7] -0.025 | [8] 0.031 | [9] 0.008

IFNGR1 (UniProt P15260)
Chain of UniProt P15260 (P15260 whole entry, looked up): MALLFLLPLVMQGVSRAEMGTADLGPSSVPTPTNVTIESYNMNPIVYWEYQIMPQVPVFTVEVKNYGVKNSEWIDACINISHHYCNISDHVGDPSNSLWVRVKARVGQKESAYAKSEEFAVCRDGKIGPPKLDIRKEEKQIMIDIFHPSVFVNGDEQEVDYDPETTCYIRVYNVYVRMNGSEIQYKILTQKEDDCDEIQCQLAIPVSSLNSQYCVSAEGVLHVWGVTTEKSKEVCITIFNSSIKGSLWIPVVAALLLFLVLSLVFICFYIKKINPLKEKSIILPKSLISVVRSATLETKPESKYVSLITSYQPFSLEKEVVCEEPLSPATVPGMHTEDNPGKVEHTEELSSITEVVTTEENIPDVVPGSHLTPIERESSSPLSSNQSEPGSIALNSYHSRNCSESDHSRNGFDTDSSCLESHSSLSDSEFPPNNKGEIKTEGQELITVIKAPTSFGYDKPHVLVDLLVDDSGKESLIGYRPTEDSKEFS
inactive: [2] 0.224 | [10] -0.086 | [3] -0.017 | [4] -0.067 | [5] 0.199 | [6] 0.14 | [8] 0.054 | [9] -0.093

FGG (UniProt P02679)
inactive: [3] -0.048 | [6] 0.231

GINS2 (UniProt Q9Y248)
Chain of UniProt Q9Y248 (Q9Y248 whole entry, looked up): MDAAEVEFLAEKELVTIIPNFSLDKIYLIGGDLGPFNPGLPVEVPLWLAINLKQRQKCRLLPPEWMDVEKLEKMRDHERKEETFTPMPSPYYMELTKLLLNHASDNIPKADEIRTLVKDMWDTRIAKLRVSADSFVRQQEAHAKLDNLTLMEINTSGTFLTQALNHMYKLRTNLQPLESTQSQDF
inactive: [1] 0 | [2] -0.033 | [3] 0.024 | [4] -0.02 | [5] -0.081 | [6] -0.042 | [7] -0.067 | [8] -0.057 | [9] 0.113

HAUS4 (UniProt Q9H6D7)
Chain of UniProt Q9H6D7 (Q9H6D7 whole entry, looked up): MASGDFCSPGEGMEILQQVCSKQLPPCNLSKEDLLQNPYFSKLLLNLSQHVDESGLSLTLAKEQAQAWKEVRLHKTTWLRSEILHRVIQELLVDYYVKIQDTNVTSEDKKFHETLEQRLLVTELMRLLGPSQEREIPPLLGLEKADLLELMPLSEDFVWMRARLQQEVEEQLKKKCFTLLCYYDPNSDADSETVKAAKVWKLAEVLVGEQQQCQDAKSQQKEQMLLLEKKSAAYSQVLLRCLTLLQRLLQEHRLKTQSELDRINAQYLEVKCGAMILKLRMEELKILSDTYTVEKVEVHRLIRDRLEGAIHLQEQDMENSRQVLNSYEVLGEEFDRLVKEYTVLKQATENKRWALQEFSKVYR
inactive: [2] 0.103 | [10] -0.107 | [3] 0.112 | [4] 0.246 | [6] 0.139 | [8] 0.095 | [9] 0.048
active: [5] -0.51

HBZ, A0A494C057
inactive: [2] 0.284 | [5] -0.054 | [8] -0.145

FAT2 (UniProt Q9NYQ8)
inactive: [1] 0.103 | [2] 0.107 | [3] 0.182 | [4] -0.149 | [5] -0.002 | [6] 0.225 | [7] 0.051 | [9] 0.132

FAT1 (UniProt Q14517)
inactive: [1] 0.028 | [2] 0.151 | [4] 0.01 | [5] 0.162 | [6] 0.683 | [7] -0.095 | [8] 0.019 | [9] 0.091
active: [3] -0.448

GID4 (UniProt Q8IVV7)
Chain of UniProt Q8IVV7 (Q8IVV7 whole entry, looked up): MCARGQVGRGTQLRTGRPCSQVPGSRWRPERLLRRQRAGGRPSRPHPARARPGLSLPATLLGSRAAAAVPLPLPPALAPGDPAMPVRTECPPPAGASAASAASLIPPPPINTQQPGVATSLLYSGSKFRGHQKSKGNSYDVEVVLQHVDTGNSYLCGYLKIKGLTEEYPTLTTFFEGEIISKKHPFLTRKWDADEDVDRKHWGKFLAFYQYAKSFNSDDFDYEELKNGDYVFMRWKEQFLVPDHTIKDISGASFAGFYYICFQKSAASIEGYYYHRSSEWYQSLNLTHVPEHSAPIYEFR
inactive: [2] 0.035 | [10] 0.025 | [3] -0.019 | [4] 0.016 | [5] 0.028 | [6] 0.027 | [8] 0.023 | [9] -0.071

GAB2 (UniProt Q9UQC2)
Chain of UniProt Q9UQC2 (Q9UQC2 whole entry, looked up): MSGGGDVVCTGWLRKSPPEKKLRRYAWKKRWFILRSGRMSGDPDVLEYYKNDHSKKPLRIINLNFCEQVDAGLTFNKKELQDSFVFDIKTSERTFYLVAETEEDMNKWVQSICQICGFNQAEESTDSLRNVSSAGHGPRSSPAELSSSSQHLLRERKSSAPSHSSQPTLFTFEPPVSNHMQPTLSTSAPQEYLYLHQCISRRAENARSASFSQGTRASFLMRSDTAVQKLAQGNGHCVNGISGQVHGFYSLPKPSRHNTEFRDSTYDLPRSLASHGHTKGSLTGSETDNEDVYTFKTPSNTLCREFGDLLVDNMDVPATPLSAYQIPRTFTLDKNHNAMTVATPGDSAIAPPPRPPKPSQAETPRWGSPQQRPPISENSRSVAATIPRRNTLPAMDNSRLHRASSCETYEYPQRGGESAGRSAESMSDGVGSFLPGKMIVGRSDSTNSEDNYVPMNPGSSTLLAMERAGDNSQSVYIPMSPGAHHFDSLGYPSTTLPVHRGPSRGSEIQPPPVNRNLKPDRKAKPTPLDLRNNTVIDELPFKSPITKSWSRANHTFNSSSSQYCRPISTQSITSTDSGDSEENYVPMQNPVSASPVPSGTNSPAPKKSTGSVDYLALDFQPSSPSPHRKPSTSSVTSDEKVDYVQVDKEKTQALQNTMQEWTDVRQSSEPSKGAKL
inactive: [1] -0.097 | [10] -0.573 | [3] 0.059 | [4] -0.242 | [5] -0.616 | [6] 0.094 | [7] 0.081 | [9] 0.004

FBXO9 (UniProt Q9UK97)
Chain of UniProt Q9UK97 (Q9UK97 whole entry, looked up): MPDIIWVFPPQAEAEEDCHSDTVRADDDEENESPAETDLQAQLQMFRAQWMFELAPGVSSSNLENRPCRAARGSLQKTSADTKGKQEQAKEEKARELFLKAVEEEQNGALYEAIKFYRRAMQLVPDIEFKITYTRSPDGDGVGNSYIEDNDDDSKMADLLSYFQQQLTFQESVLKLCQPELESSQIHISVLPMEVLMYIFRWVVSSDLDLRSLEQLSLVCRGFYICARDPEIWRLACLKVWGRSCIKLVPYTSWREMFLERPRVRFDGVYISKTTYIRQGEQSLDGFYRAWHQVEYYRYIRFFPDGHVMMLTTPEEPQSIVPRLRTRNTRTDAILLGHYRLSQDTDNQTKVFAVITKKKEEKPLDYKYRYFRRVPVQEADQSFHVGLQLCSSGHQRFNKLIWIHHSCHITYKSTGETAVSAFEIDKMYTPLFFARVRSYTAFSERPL
inactive: [1] -0.034 | [2] -0.119 | [3] 0.137 | [5] -0.101 | [6] 0.088 | [7] 0.038 | [8] -0.062 | [9] 0.137

GPD1 (UniProt P21695)
inactive: [2] 0.059 | [10] -0.066 | [3] -0.141 | [4] 0.079 | [5] 0.268 | [6] -0.051 | [8] 0.096 | [9] 0.009

GBA2 (UniProt Q9HCG7)
inactive: [1] -0.082 | [2] -0.027 | [10] -0.073 | [4] 0.048 | [5] 0.326 | [7] 0.121 | [8] 0.003 | [9] -0.003

GTF3A (UniProt Q92664)
inactive: [1] 0.034 | [2] -0.013 | [10] 0.065 | [4] -0.084 | [5] -0.036 | [7] 0.004 | [8] 0.249 | [9] 0.107

IDH3A isoform 2 (UniProt P50213)
Chain of UniProt P50213 (P50213 whole entry, looked up): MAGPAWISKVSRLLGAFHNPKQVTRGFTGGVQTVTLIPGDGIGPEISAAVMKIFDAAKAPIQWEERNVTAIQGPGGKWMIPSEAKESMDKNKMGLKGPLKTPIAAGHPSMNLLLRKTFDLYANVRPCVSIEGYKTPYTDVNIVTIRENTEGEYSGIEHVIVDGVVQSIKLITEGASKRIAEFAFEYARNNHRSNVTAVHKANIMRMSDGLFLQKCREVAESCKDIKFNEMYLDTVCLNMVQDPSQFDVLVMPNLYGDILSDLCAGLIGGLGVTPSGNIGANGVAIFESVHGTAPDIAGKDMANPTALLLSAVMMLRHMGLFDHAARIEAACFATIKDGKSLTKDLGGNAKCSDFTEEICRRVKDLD
inactive: [1] 0.196 | [2] 0.008 | [10] -0.004 | [5] 0.153 | [7] 0.011 | [8] -0.033 | [9] 0.059

H3-3A (UniProt P84243)
inactive: [2] -0.016 | [5] -0.07 | [8] -0.004
active: [9] 0.656

GNL3 (UniProt Q9BVP2)
Chain of UniProt Q9BVP2 (Q9BVP2 whole entry, looked up): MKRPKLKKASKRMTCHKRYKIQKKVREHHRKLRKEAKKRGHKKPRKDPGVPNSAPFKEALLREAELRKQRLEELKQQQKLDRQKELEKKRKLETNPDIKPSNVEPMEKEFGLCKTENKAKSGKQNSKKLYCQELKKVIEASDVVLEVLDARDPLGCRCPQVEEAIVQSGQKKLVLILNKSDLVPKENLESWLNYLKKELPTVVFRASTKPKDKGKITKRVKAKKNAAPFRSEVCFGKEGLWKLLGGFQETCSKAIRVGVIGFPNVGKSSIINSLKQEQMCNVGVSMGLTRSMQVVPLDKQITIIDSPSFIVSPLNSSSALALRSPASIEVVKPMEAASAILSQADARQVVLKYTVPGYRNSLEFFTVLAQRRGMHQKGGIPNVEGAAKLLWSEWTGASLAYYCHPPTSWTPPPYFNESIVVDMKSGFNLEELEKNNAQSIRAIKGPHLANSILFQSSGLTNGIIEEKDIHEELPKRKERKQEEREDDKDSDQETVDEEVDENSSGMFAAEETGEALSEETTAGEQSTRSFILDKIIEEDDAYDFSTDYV
inactive: [2] 0.047 | [10] 0.012 | [4] -0.007 | [8] 0.029 | [9] 0.066

HDAC10 (UniProt Q969S8)
inactive: [2] -0.01 | [10] 0.137 | [3] 0.006 | [5] -0.124 | [6] -0.026 | [8] 0.037 | [9] -0.287
